Experimental data from PubChem BioAssay (NCI).
About 83,000 compounds went through this panel and 20% of them were active in at least one assay; those are over-represented in the sample as a whole.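 Activity criterion: percent growth below 10, measured after cells in 96-well plates were exposed to a single compound concentration for 48 hours.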 Values without a mark were called inactive. Activity calls are given as the source filed them.

Key:
Test in all cases: NCI-60 one-dose screen, 48 h (100 = growth as untreated, 0 = no growth, -100 = all killed)
Settings in all cases: 10 µM unless noted
SR leukemia = system: SR leukemia
RPMI-8226 leukemia = system: RPMI-8226 leukemia
OVCAR-8 ovarian = system: OVCAR-8 ovarian
OVCAR-5 ovarian = system: OVCAR-5 ovarian
OVCAR-4 ovarian = system: OVCAR-4 ovarian
SK-OV-3 ovarian = system: SK-OV-3 ovarian
IGROV1 ovarian = system: IGROV1 ovarian
OVCAR-3 ovarian = system: OVCAR-3 ovarian
HS 578T breast = system: HS 578T breast
NCI/ADR-RES ovarian = system: NCI/ADR-RES ovarian
T-47D breast = system: T-47D breast
BT-549 breast = system: BT-549 breast
SW-620 colon = system: SW-620 colon
MCF7 breast = system: MCF7 breast
HCT-116 colon = system: HCT-116 colon
HCC-2998 colon = system: HCC-2998 colon
KM12 colon = system: KM12 colon
MDA-MB-435 melanoma = system: MDA-MB-435 melanoma

Row | SMILES | growth (SR leukemia) | growth (RPMI-8226 leukemia) | growth (OVCAR-8 ovarian) | growth (OVCAR-5 ovarian) | growth (OVCAR-4 ovarian) | growth (SK-OV-3 ovarian) | growth (IGROV1 ovarian) | growth (OVCAR-3 ovarian) | growth (HS 578T breast) | growth (NCI/ADR-RES ovarian) | growth (T-47D breast) | growth (BT-549 breast) | growth (SW-620 colon) | growth (MCF7 breast) | growth (HCT-116 colon) | growth (HCC-2998 colon) | growth (KM12 colon) | growth (MDA-MB-435 melanoma)
1 | C[C@@H]1CCCCCCCCC[C@H](O)C(=O)C[C@@H](SC[C@@H](O)C(=O)O)C(=O)O1 | 74.4% | -2.38% (active) | 94.5% | 104% | 110% | 104% | 115% | 107% | 113% | 106% | 75.8% | 91.8% | 103% | 33.9% | 54.5% | 109% | 95.8% | 
2 | OCC12CCCC(CO)(COC1)C2O (stereo not given) | 116% | 103% | 109% | 106% | 104% | 102% | 116% | 117% | 115% | 97.3% | 101% | 105% | 97.1% | 106% | 100% | 100% | 107% | 
3 | CCCC(=O)N1CCCCC1CC (stereo not given) | 102% | 95.7% | 95.3% | 87.5% | 102% | 111% | 120% | 105% |  | 115% | 110% | 100% | 93.8% | 103% | 116% | 115% | 108% | 
4 | O=[N+]([O-])c1ccc(N/N=C(\C(=N/Nc2ccc([N+](=O)[O-])cc2[N+](=O)[O-])c2ccccc2)c2ccccc2)c([N+](=O)[O-])c1 | -1.67% (active) | 93.3% | 87.6% | 98.4% | 5.4% (active) | 106% | 92.3% |  | 74.4% | 90.4% |  |  | 72.8% | 96.3% | 65% | 89.6% | 88.5% | 77.8%
5 | C[N+](C)(CCCCCC[N+](C)(C)C1c2ccccc2-c2ccccc21)C1c2ccccc2-c2ccccc21 | 98.3% | 101% | 104% | 108% | 111% | 111% |  | 104% | 98.2% | 115% | 108% | 117% | 106% | 103% | 101% | 110% | 111% | 
6 | CC[C@]12C=CCN3CC[C@@]4(c5cc([C@H]6CCC(=O)N6)c(OC)cc5N(C)[C@H]4[C@@](O)(C(=O)OC)[C@@H]1OC(C)=O)[C@@H]32 | 92% [2.5 µM] | 114% [2.5 µM] | 103% [2.5 µM] | 88.4% [2.5 µM] | 104% [2.5 µM] | 91.1% [2.5 µM] | 103% [2.5 µM] |  | 113% [2.5 µM] | 107% [2.5 µM] | 96.3% [2.5 µM] | 113% [2.5 µM] | 108% [2.5 µM] | 93.2% [2.5 µM] | 100% [2.5 µM] | 110% [2.5 µM] | 111% [2.5 µM] | 107% [2.5 µM]
7 | O=C1C=Cc2ncccc2C1=O | 12.2% | 27.6% | 87.8% | 106% | 111% | 83.5% | 105% |  |  | 84% | 66.6% | 95.5% |  | 12.5% |  | 110% | 104% | 58.2%
8 | N=C(N)c1ccc(-c2ccc(-c3cc(F)cc(F)c3)o2)nc1 | 7.21% (active) | 60.5% | 97.5% | 88.9% | 96.2% |  | 88.6% | 95.6% | 87.8% | 94.6% | 86.3% | 97.4% | 54.2% | 66.9% | 64.2% | 96.5% | 91.5% | 90.9%
9 | COc1cc2nc(Cl)nc(Nc3cccc(C(=O)/C=C/c4ccc(F)cc4)c3)c2cc1OC | 12.2% | -18.1% (active) | 67.3% | 68.2% | 64.9% | 106% | 51% |  | 101% | 51.6% | 67.6% | 61.4% |  | 23.8% | -41.2% (active) | 49.9% | 28.4% | 39.4%
10 | O=S(=O)(NCCNc1cc(-c2cn(-c3ccccc3)nc2-c2cccc(O)c2)ccn1)c1ccc(Cl)cc1 | 2.36% (active) | 12.8% | 31% | 63.4% | 38.2% | 53.5% | 44.4% |  | 21.2% | 29.1% | 14.4% | 50.7% | 32.8% | 14.9% | 20.4% | -42.8% (active) | 19.4% | 23.3%
11 | c1csc(-c2nc(-c3cc4ccccc4c(N4CCOCC4)n3)cs2)c1 | 97.7% | 106% | 102% | 124% | 110% | 99.5% | 86.3% |  | 99.9% | 94.2% | 71.2% | 103% | 97.2% | 80.5% | 100% | 103% | 99.7% | 38%
12 | Cc1cc(Cl)nc(N(CCNc2ccnc3cc(Cl)ccc23)Cc2ccco2)n1 | -3.12% (active) | -30.7% (active) | 45.3% | 80.5% | 53.1% | 123% | 38.3% |  | 79.2% | 44.5% | -14.7% (active) | 54.7% | 28% | 22.7% | 13.6% | 91.1% | 59.5% | 41.9%
13 | NCCNc1nc(-c2ccccc2)nc2nc(-c3ccccc3)oc12 | 7.63% (active) | 68.7% | 97.7% | 105% | 96.5% |  | 81.8% | 88.2% | 91.3% | 91.8% | 81.7% | 97.7% | 51% | 81.2% | 54.7% | 98.6% | 98.8% | 92.2%
14 | CCCCC[C@H]1CC=C2C(=O)C(Cl)=C[C@@H]2CC=CCCCC(=O)O[C@@H](CCCCC)CC=C2C(=O)C(Cl)=C[C@@H]2CC=CCCCC(=O)O[C@@H](CCCCC)CC=C2C(=O)C(Cl)=C[C@@H]2CC=CCCCC(=O)O1 | 6.25% [8 µM] (active) | 2.73% [8 µM] (active) | -17.1% [8 µM] (active) | 144% [8 µM] | 59.9% [8 µM] | 120% [8 µM] | 36% [8 µM] |  | 78% [8 µM] | 96.2% [8 µM] | 61% [8 µM] | 67.6% [8 µM] | 16.5% [8 µM] | 29.9% [8 µM] | 11.4% [8 µM] | 99.1% [8 µM] | 91.2% [8 µM] | 25.1% [8 µM]
15 | Cc1cc(N(CCCNc2ccnc3cc(Cl)ccc23)Cc2ccco2)nc(N2CCN(C)CC2)n1 | -16.7% (active) | 3.87% (active) | 55.4% | 73.9% | 57% | 98% | 38.5% |  | 67.6% | 59.8% | 23.6% | 50.2% | 33.6% | 29% | 28.3% | 86.9% | 63.3% | -5.06% (active)
16 | O=C1c2cccc3cccc(c23)C(=O)N1CC#Cc1ccc2c3c(cccc13)C(=O)N(CCN1CCNCC1)C2=O | 2.23% (active) | 8.66% (active) | 93.9% | 92.1% | 85.3% | 132% | 91.4% |  | 106% | 102% | 38.3% | 101% | 28.3% | -43.9% (active) | -64.1% (active) | 104% | 98.9% | 105%
17 | Nc1ccc(Br)cn1 | 98.9% | 101% | 102% | 93% | 101% | 103% | 110% |  | 99.5% | 103% | 98.7% | 94.7% | 104% | 110% | 96.4% | 98.1% |  | 113%
